Laboratory results reported in ChEMBL document CHEMBL4513216, “Probing the Open Global Health Chemical Diversity Library for Multistage-Active Starting Points for Next-Generation Antimalarials” (ACS Infect Dis, 2020).
Hit rate of the full screen: of about 68,000 compounds, about 2,700 (4%) showed an effect of 50% or more. The entries come from a sample that favours strong results as a whole.

Test system: Plasmodium berghei
Assay: Screen against P. berghei liver stage (PbLuc), transformed with Luciferase, at 2uM
Assay type: functional, HepG2
Conditions: tested at 2 uM

Row | SMILES | INHIBITION
1 | Cn1cnc(-c2ccc(F)cc2)c1NC(=O)CCNC(=O)C(C)(C)C | 37.66%
2 | CCn1ncc(CN2CCCC(n3c(=O)oc4ccccc43)C2)c1C (stereo not given) | -3.96%
3 | Cc1ccc(-c2c(-c3ccccc3)ncn2CCCN2CCOCC2)o1 | 33.9%
4 | CC(C)(NCC(=O)NCC1CC1)c1ccc2c(c1)OCCO2 | -51.94%
5 | CN(C)CCN1CC[C@@H]2O[C@@H](COCC(=O)N3CCCC3)CC[C@@H]21 | -30.82%
6 | CN(C)CC(=O)N1C[C@H]2CCC[C@@]2(COc2ccccn2)C1 | 19.44%
7 | FC(F)(F)c1cccc(OC2CCN(Cc3c[nH]cn3)CC2)c1 | -6.65%
8 | O=C(NCCn1cccn1)c1ccn(-c2cccc(F)c2)n1 | 64.16%
9 | CCCc1nc2c(c(C)c(C)n2Cc2ccccn2)c(N)c1CC | -17.84%
10 | O=C(NC[C@]1(O)CCN(Cc2ccccc2F)C[C@H]1O)c1c[nH]cn1 | 38.96%
11 | CCc1nc2n(n1)CC(NCc1nc(-c3cccnc3)no1)CC2 (stereo not given) | 41.71%
12 | CN(C)CCOCC1CN(Cc2ccncc2)Cc2nnn(C)c21 (stereo not given) | 7.1%
13 | COCC1Cn2nnc(-c3cnn(C)c3)c2CN1Cc1ccc(C)s1 (stereo not given) | 52.77%
14 | COc1c[nH]c(C(=O)N2CCN(c3cccc(Cl)c3)CC2)cc1=O | 22.88%
15 | O=C1CCC(C(=O)N(Cc2ccsc2)CC2CCCO2)=NN1 (stereo not given) | 50.59%
16 | O=C(N1CCCC(n2cncn2)C1)C1(c2ccccc2F)CCCC1 (stereo not given) | -15.28%
17 | c1cncc(N2CCO[C@H]3CN(CC4CCOC4)C[C@H]32)c1 (stereo not given in full) | 19.51%
18 | CC(C)n1ccnc1CN1CCOC(CC2CCCCC2)C1 (stereo not given) | 63.23%
19 | COCCCNC(=O)NCc1nc(C)c(C)o1 | -62.18%
20 | Cc1cnn(CC2CCCN2CC(=O)Nc2nc(C)cs2)c1 (stereo not given) | -54.73%
21 | CCCN(CC)C(=O)c1cc(Cn2c(C)nc3ccccc32)[nH]n1 | 38.75%
22 | CC(C)(CN1CCC(Cc2cccc(C(=O)O)c2)C1)N1CCOCC1 (stereo not given) | -32.96%
23 | CCCn1ccnc1-c1nccn1CCC(N)=O | 43.44%
24 | Cc1cc(C)nc(NC(C)Cc2cnccn2)n1 (stereo not given) | 4.42%
25 | Cn1cc(CN2CCOC[C@H]2c2nc(C(C)(C)C)co2)c2ccccc21 | 50.17%

Row | SMILES | INHIBITION
26 | O=C(Nc1cn[nH]c1)N1CCN(CCSc2ccccc2)CC1 | -11.24%
27 | COc1ncccc1CNC(=O)NCc1ccco1 | -2.87%
28 | CC(CCc1ccccc1)NC(=O)Nc1cnn(CC(N)=O)c1 (stereo not given) | 41.72%
29 | CC(C)COc1cncc(NCCc2nnc3ccccn23)n1 | 39.02%
30 | Fc1cnc(N2CCCC3(CCN(Cc4cccs4)C3)C2)nc1 (stereo not given) | 31.25%
31 | CC(C)C(C(=O)N1CCCN(c2cccnn2)CC1)n1cncn1 (stereo not given) | -0.6%
32 | Cc1nc(NCc2ccccn2)c2c(n1)c(C)nn2C | -40.15%
33 | CS(=O)(=O)CCN1CC(c2ccccc2)(c2ccccc2)CCC1=O | 19.12%
34 | Cc1cnn(CCNC(C)C(=O)Nc2ccc(Cl)cn2)c1 (stereo not given) | 67.44%
35 | O=C(c1cnc(-c2ncccn2)s1)N1CCCC(n2cccn2)C1 (stereo not given) | 5.09%
36 | Cc1cnc(C2(C)CCN(Cc3csc(C)n3)CC2)s1 | 19.47%
37 | O=C(NC1CCN(c2ccccc2Br)C1)c1c[nH]nn1 (stereo not given) | 53.81%
38 | Cc1nn(C)c(C)c1C(C(=O)O)N1CCc2ccccc2C1 (stereo not given) | 11.33%
39 | Cc1nc(C)c(-c2ccn(CC(=O)Nc3cnn(C)n3)n2)s1 | 8.05%
40 | COc1cccc(-c2noc(-c3ccc(NCC4CC4)nc3)n2)c1OC | -57.64%
41 | COC(=O)c1cc(C2CC2)nc2c(C#N)cnn12 | 11.95%
42 | O=C(c1cnccn1)N1CCCC(Cc2cncc3ccccc23)C1 (stereo not given) | 99.92%
43 | Cc1cccc(CN2CCC3(CCN(c4ccccn4)C3)C2=O)c1 (stereo not given) | 17.39%
44 | CCOCC(O)CN1CCN(C(=O)c2cc(F)cc(F)c2)CC1 (stereo not given) | -41.07%
45 | CN(C)Cc1cnc2n1CCN(C(=O)Cc1ccsc1)CC2 | 37.51%
46 | OC1(CNc2ccc(F)cc2)CCNCC1 | 8.5%
47 | Cc1nnc2ccc(OCCNS(C)(=O)=O)nn12 | -26.08%
48 | COc1ccc(C2CCCN2C(=O)NCCNc2ccccn2)cc1 (stereo not given) | -34.82%
49 | O=C1N(CC2CC2)CCCC1(O)CN1CCc2[nH]ncc2C1 (stereo not given) | 61.42%
50 | O=C1NCCCCC1Sc1nnc(C2CC2)n1C1CC1 (stereo not given) | 58.24%

Row | SMILES | INHIBITION
51 | O=C(NCC1CCOCC1)c1cc(-c2ccncc2)c2cnccc2n1 | 10.89%
52 | CC(C)Oc1ncnc2c1CCN(c1cc(C(F)(F)F)ncn1)CC2 | 20.86%
53 | O=C(c1cscn1)N1C[C@H]2CCCC(OCc3cccnc3)[C@H]2C1 (stereo not given in full) | -16.41%
54 | Cc1nc2c(c(NCC(c3cccnc3)N3CCOCC3)n1)CCNC2 (stereo not given) | -10.09%
55 | CC(Cn1cncc1-c1cnn(Cc2ccccc2)c1)N1CCCCC1 (stereo not given) | -22.72%
56 | O=C1NC2(CCN(C(=O)N3CCOCC3)CC2)CC1c1cccnc1 (stereo not given) | 78.29%
57 | Cc1ccc(S(=O)(=O)NC(=O)CCOCC(C)C)s1 | -13.12%
58 | Cc1nnc2n1CCN(C(C(=O)N1CCCCC1)c1ccccc1)C2 (stereo not given) | -40.65%
59 | CCN(C(=O)Nc1cccnc1OC)C1CC1 | -14.3%
60 | CCc1noc(CN(CC)C(=O)CC2C(=O)NCCN2CC=C(C)C)n1 (stereo not given) | 3.66%
61 | CN(CCCNC(=O)c1ccccc1OCC(N)=O)CC(F)(F)F | 51.96%
62 | COc1ccc(C(C)NCc2c[nH]nc2C)cc1OC (stereo not given) | 66.4%
63 | Cc1nn(CC(C)C)c(N(C)C)c1CNCc1ccnn1C | 9.97%
64 | O=C(NCC1CC1)C1CN(C(=O)c2ccnnc2)CC12CCOCC2 (stereo not given) | 59.59%
65 | COC(=O)CN(C(=O)C(C)c1c(F)cccc1F)c1cccc(C)n1 (stereo not given) | -23.76%
66 | O=C(CSc1nnc(N2CCNCC2)s1)Nc1ccccc1 | 48.59%
67 | CC(NC(=O)N1CCC[C@H]1CO)c1noc(-c2ccccc2)n1 (stereo not given in full) | 5.28%
68 | O=C(CC1CCCCC1)N1CCOCC1CO (stereo not given) | 18.81%
69 | O=C(Nc1ncn(CC(=O)N2CCCCCC2)n1)C1CCCC1 | 35.23%
70 | COC(=O)c1ccc2ccn(CC3CCCCO3)c(=O)c2c1 (stereo not given) | -32.35%
71 | CCc1nnc(C(C)N(C)Cc2c(C)nn(-c3ccccc3)c2C)o1 (stereo not given) | 63.1%
72 | COCCOc1ccccc1NC(C)C(=O)NC(=O)NC(C)(C)C (stereo not given) | -19.21%
73 | CN1CCC2(CC1)CN(C)C(=O)C[C@@H]2C(F)(F)F | 6.22%
74 | Cc1nonc1CN(C)Cc1c[nH]nc1-c1ccc(F)cc1F | 2.59%
75 | O=C1CO[C@@H]2CN(C3CCOCC3)C[C@H]2N1Cc1cccc(F)c1 | 2.98%

Row | SMILES | INHIBITION
76 | CC(C)c1nccn1C1CCCN(C(=O)c2ccsc2)C1 (stereo not given) | -12.41%
77 | CCN(Cc1cnn(CC)c1)C(=O)CN1C(=O)CCc2ccccc21 | 21%
78 | CCCn1nccc1NC(=O)CN1CCCC1Cn1cc(C)cn1 (stereo not given) | 50.32%
79 | CCN(CC)c1ccc(NS(=O)(=O)c2cnn(C(C)C)c2)cn1 | 3.17%
80 | O=C(NC1CC1)C1CN(Cc2ccc3c(c2)OCCO3)CCN1 (stereo not given) | 54.73%
81 | Cc1cc2c(N3CCC(N(C)Cc4cnn(C)c4)CC3)ncnc2s1 | 10.13%
82 | COc1ccc(CC(=O)N2CCCC(c3nncn3C)C2)cc1 (stereo not given) | 14.26%
83 | Cc1ccc(C(=O)N2CCc3ncc(Cn4cccn4)n3CC2)cn1 | 16.43%
84 | CCN(CC)C(=O)[C@@H]1C[C@H](N)CN1c1nnc(-c2ccccc2)s1 | -51.55%
85 | CN1C(=O)C2(CC(=O)Nc3c2cnn3C(C)(C)C)c2c(Cl)cccc21 (stereo not given) | -20.78%
86 | COc1ccc(F)c(CN2CCCC(O)(CNCc3ccoc3)C2=O)c1 (stereo not given) | -11.8%
87 | COc1ccc(NC(C)=O)cc1OCc1cccnc1 | 5.44%
88 | Nc1no[n+]([O-])c1C(=O)NCc1cccnc1 | -3.26%
89 | CNS(=O)(=O)c1cccc(CNC(=O)c2cnn(C)c2C)c1 | -2.2%
90 | COc1ccc(-c2cnc(N(C)C)nc2C2CNCCO2)cc1 (stereo not given) | 38.42%
91 | CNC(=O)N1CC[C@H]2N(C)CC[C@@]2(C(=O)Nc2ccccc2)CC1 | 62.13%
92 | Cn1cc(CN2CCO[C@H]3CN(Cc4ccco4)C[C@H]32)cn1 | 10.53%
93 | COC[C@]1(O)CCN(Cc2cnc(N(C)C)nc2)CC1(C)C | 10.24%
94 | O=C(C1CCCC1)N1C[C@@H]2CCNC[C@@H]21 | 34.79%
95 | O=C(c1ccco1)N1CCC2(CCC(=O)N2Cc2ccccc2)CC1 | 21.06%
96 | Cc1ccc2c(c1)CN(CC(=O)NCCc1ccc(F)cc1)CC(C)O2 (stereo not given) | -16.71%
97 | Clc1ccc(OCCCN2CCOC(Cn3cncn3)C2)cc1 (stereo not given) | 9.17%
98 | CCOC(=O)COC1CCN(C(C)=O)CC(=O)N(C)c2ccccc21 (stereo not given) | 19.99%
99 | O=C(NCCCOc1cccnc1)c1cn(CCc2ccccc2)nn1 | 41.14%
100 | COC1CN(C(=O)OCC(C)C)CCC(=O)N(C)c2ccccc21 (stereo not given) | -16.76%
